This passage reports growth results from PubChem BioAssay (NCI).

Compounds without any hit were thinned out: in the full panel of roughly 83,000, 20% have a hit.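 Cells were grown in 96-well plates and exposed to the test compound at a single concentration for 48 hours; results are reported as percent growth, with values below 10 considered active.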 A number with no mark means an inactive call. The source made the active and inactive calls.

Among the test systems are NCI-H23 lung; NCI-H226 lung; NCI-H322M lung; NCI-H460 lung; HOP-92 NSCLC; NCI-H522 lung; A549/ATCC NSCLC; 786-0 renal; COLO 205 colon; DU-145 prostate; K-562 leukemia; MALME-3M melanoma; MDA-MB-231 breast; RXF 393 renal; SF-268 CNS; SF-295 CNS; SF-539 CNS; UACC-257 melanoma; M14 melanoma; HOP-62 NSCLC.
What all share (assay): NCI-60 one-dose screen, 48 h (100 = growth as untreated, 0 = no growth, -100 = all killed)
Holding throughout (conditions): 10 µM unless noted

For `O=C(NNc1ccccc1)OCc1ccccc1`, the growth was 103% in the assay on NCI-H23 lung; 97.7% in the assay on NCI-H226 lung; 67.6% with NCI-H322M lung; 79.5% with NCI-H460 lung; 82% in the assay with HOP-92 NSCLC; 82.1% in the assay with NCI-H522 lung. For the same compound, the growth was 70.7% in the assay on A549/ATCC NSCLC; 78.2% with 786-0 renal; 97.6% with COLO 205 colon; 69.1% with DU-145 prostate; 3.91% (active) with K-562 leukemia; 121% in the assay with MALME-3M melanoma. Also, the growth with MDA-MB-231 breast was 74.4%; in the assay with RXF 393 renal, 119%; in the assay with SF-268 CNS, 63%; in the assay with SF-295 CNS it was 58%; with SF-539 CNS it was 97.1%; in the assay with UACC-257 melanoma, 92.4%. Besides, the growth with M14 melanoma is 17.6%.
In the case of `Cc1ccccc1N=C(N)Nc1ccccc1C` (tested in a mixture with another compound), the growth is 94.8% with NCI-H23 lung; 97.1% in the assay with NCI-H226 lung; 99.4% in the assay with NCI-H322M lung; 76.1% in the assay on NCI-H460 lung; 76.5% in the assay on HOP-92 NSCLC; 4.48% (active) in the assay on NCI-H522 lung. In addition, the growth with A549/ATCC NSCLC is 74.4%; with 786-0 renal it was 73.9%; in the assay with COLO 205 colon, 85.5%; with DU-145 prostate, 84.3%; in the assay with K-562 leukemia, 85.8%; with MALME-3M melanoma, 102%. Also, the growth was 68.5% in the assay with MDA-MB-231 breast; 94.7% in the assay with RXF 393 renal; 72.2% in the assay on SF-268 CNS; 104% in the assay with SF-295 CNS; 72.4% in the assay with SF-539 CNS; 97.5% in the assay on UACC-257 melanoma.
In the case of `N#CC(I)CS(=O)(=O)c1ccccc1` (centres undefined), the growth is 101% in the assay on NCI-H23 lung; 105% in the assay with NCI-H226 lung; 124% in the assay with NCI-H322M lung; 114% in the assay with NCI-H460 lung; 94.5% in the assay on HOP-92 NSCLC; -80.6% (active) with NCI-H522 lung. The growth in the assay with A549/ATCC NSCLC is 93.3%; in the assay with 786-0 renal, 107%; in the assay on COLO 205 colon, -27.5% (active); in the assay on DU-145 prostate, 100%; in the assay on K-562 leukemia, 80.6%; with MALME-3M melanoma, -22.4% (active). Besides, the growth was 98.3% with MDA-MB-231 breast; 81.8% in the assay with RXF 393 renal; 86.8% with SF-268 CNS; 115% with SF-295 CNS; 95.6% with SF-539 CNS; 73.1% in the assay on UACC-257 melanoma.
`O=C(O)c1ccc2c(c1)C(=O)c1ccccc1C2=O`: the growth with NCI-H23 lung is 103%; with NCI-H226 lung, 92%; in the assay on NCI-H322M lung, 102%; in the assay with HOP-62 NSCLC, 90.9%; with HOP-92 NSCLC, 93.9%; in the assay with NCI-H522 lung, 98.6%. Further, the growth in the assay with 786-0 renal is 103%; in the assay on COLO 205 colon, 100%; in the assay with DU-145 prostate it was 98.5%; in the assay on K-562 leukemia, 88.7%; in the assay on MALME-3M melanoma it was 102%; with MDA-MB-231 breast, 94.1%. Besides, the growth was 110% in the assay on RXF 393 renal; 98.3% in the assay on SF-268 CNS; 100% in the assay on SF-295 CNS; 97.7% in the assay on SF-539 CNS; 101% with M14 melanoma.
Take `CCCCCCC1N=C(N)N=C(N)N1c1cccc(Cl)c1` (centres undefined): the growth was 6.77% (active) with NCI-H23 lung; 67.7% with NCI-H226 lung; 43% in the assay with NCI-H322M lung; 34.6% in the assay on HOP-62 NSCLC; 15% in the assay on HOP-92 NSCLC; 80.2% in the assay with NCI-H522 lung. Also, the growth with A549/ATCC NSCLC was 35.4%; in the assay on 786-0 renal, 21.8%; with COLO 205 colon it was 54.4%; with DU-145 prostate, 34.3%; with K-562 leukemia it was 20.1%; in the assay on MALME-3M melanoma, 40.9%. For the same compound, the growth with MDA-MB-231 breast is 68%; in the assay with SF-268 CNS it was 19.6%; in the assay with SF-295 CNS it was 13.8%; with SF-539 CNS, 5.72% (active); in the assay on UACC-257 melanoma, 63.9%; in the assay with M14 melanoma, 31.7%.
Turning to `CCCCCC[C@@H](O)C/C=C\CCCCCCCC(=O)OCCOC`, the growth in the assay with NCI-H23 lung is 101%; with NCI-H226 lung, 101%; with NCI-H322M lung, 104%; in the assay with HOP-62 NSCLC, 88.9%; in the assay on HOP-92 NSCLC, 79.2%; with A549/ATCC NSCLC, 94.3%. Besides, the growth in the assay on COLO 205 colon was 115%; with DU-145 prostate, 116%; with K-562 leukemia it was 137%; in the assay with MDA-MB-231 breast, 90%; in the assay on RXF 393 renal, 110%; with SF-268 CNS, 106%. Further, the results for the growth with SF-295 CNS, in the assay with SF-539 CNS and in the assay with UACC-257 melanoma were 131%, 106% and 100%, respectively.
With `CCCCCCCCCCCC[S+](C)CC(=O)[O-]` (centres undefined), the growth was 25.9% in the assay with NCI-H23 lung; 44.3% with NCI-H226 lung; 89.4% with NCI-H322M lung; 54% in the assay on NCI-H460 lung; 30.7% with HOP-92 NSCLC; 46.5% with NCI-H522 lung. Moreover, the growth with A549/ATCC NSCLC is 68.4%; in the assay on 786-0 renal, 23.3%; in the assay with COLO 205 colon, 2.95% (active); in the assay on DU-145 prostate it was 54.8%; with K-562 leukemia, 30.7%; with MALME-3M melanoma, 51.2%. For the same compound, the growth in the assay with RXF 393 renal was 0.613% (active); in the assay with SF-268 CNS, 30.6%; in the assay on SF-295 CNS, 38.6%; in the assay on SF-539 CNS, 53.7%; in the assay on UACC-257 melanoma, 56.7%; with M14 melanoma it was 43.7%.
As to `CCOC(=O)NC(/C=C/c1ccccc1)NC(=O)OCC`, the growth in the assay on NCI-H23 lung was 102%; with NCI-H226 lung it was 102%; in the assay on NCI-H322M lung, 104%; in the assay with NCI-H460 lung, 108%; in the assay on HOP-92 NSCLC, 108%; with NCI-H522 lung, 100%. Moreover, the growth with A549/ATCC NSCLC was 95.7%; in the assay on 786-0 renal, 103%; in the assay with COLO 205 colon it was 112%; in the assay on DU-145 prostate, 109%; with K-562 leukemia it was 107%; in the assay with MALME-3M melanoma, 109%. The growth with RXF 393 renal is 121%; with SF-268 CNS it was 101%; in the assay on SF-295 CNS, 104%; with SF-539 CNS, 98.9%; with UACC-257 melanoma, 98.3%; in the assay with M14 melanoma, 103%.
Consider `Oc1c(C(Nc2ccccc2)c2ccccc2)ccc2cccnc12` (centres undefined), for which the growth is 51% in the assay with NCI-H23 lung; 33.2% in the assay on NCI-H226 lung; 46.4% with NCI-H322M lung; 20.7% in the assay with NCI-H460 lung; 19.9% with HOP-92 NSCLC; 4.85% (active) in the assay on NCI-H522 lung. Further, the growth was 37.3% in the assay with A549/ATCC NSCLC; 39.3% with 786-0 renal; 16.8% in the assay on COLO 205 colon; 57.8% in the assay on DU-145 prostate; 32.1% in the assay with K-562 leukemia; 87.6% in the assay with MALME-3M melanoma. In addition, the growth was 74.9% with RXF 393 renal; 33.4% in the assay with SF-268 CNS; 6.25% (active) in the assay on SF-295 CNS; 27.2% with SF-539 CNS; 64.3% in the assay on UACC-257 melanoma; 45.8% with M14 melanoma.
